Our source for the outcome and AC50 values is PubChem BioAssay (EPA / NIEHS).

Inconclusive results are not listed. Active and inactive are the calls of the source. The calls were made as follows, unless noted: active = hit-call score of the fitted dose curve at least 0.9, where 1 is the maximum; inactive = score below 0.9.

In assay [1] the target is Nuclear respiratory factor 1 (Homo sapiens) (UniProt Q16656). The assay can be described thus: ATG_NRF1_CIS: Attagene CIS-FACTORIAL HepG2 Assay for human Nuclear Respiratory Factor 1 (NRF1) Orphan Gene (AID 2282987). The note with it: HepG2 NRF1 cis-element reporter, Attagene multiplex; actives raise or lower the signal. In outline: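 Transcriptional reporter readout, one component of a 52-endpoint multiplexed HepG2 panel. Exposure 24 h; mRNA detected via RT-PCR and fluorescent capillary electrophoresis; fitting in both directions against DMSO.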
Chain of Nuclear respiratory factor 1 (Homo sapiens) (Q16656 whole entry, looked up): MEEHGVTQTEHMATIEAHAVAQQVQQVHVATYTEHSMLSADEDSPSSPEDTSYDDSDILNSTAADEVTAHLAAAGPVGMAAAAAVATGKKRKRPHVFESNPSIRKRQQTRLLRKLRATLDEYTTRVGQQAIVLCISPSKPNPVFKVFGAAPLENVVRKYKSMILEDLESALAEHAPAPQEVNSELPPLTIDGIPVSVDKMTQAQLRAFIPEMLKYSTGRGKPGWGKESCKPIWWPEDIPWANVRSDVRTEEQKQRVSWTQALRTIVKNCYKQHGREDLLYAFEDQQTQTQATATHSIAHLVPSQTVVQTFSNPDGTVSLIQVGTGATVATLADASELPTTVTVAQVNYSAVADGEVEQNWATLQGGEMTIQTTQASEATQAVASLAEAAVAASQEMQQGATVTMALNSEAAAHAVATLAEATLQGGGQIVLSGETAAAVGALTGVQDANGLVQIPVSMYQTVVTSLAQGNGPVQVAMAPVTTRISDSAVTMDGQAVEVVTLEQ

In assay [2] the target is Myc proto-oncogene protein (Homo sapiens) (UniProt P01106). The experiment in a line: ATG_Myc_CIS: Attagene CIS-FACTORIAL HepG2 Assay for human Myelocytomatosis (Myc) Proto-Oncogene Transcription Factor (AID 2282990). The following applies: HepG2, Attagene cis-reporter transcription factor activity; actives raise or lower the signal. In outline: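 HepG2 cells transiently transfected with multiple cis-promoter-driven reporter transcription units, so endogenous TF activity is read. After 24 h compound exposure, reporter mRNA was quantified by RT-PCR, 6-FAM labelling, HpaI digestion and capillary electrophoresis; bidirectional fit versus DMSO.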
Chain of Myc proto-oncogene protein (Homo sapiens) (P01106 whole entry, looked up): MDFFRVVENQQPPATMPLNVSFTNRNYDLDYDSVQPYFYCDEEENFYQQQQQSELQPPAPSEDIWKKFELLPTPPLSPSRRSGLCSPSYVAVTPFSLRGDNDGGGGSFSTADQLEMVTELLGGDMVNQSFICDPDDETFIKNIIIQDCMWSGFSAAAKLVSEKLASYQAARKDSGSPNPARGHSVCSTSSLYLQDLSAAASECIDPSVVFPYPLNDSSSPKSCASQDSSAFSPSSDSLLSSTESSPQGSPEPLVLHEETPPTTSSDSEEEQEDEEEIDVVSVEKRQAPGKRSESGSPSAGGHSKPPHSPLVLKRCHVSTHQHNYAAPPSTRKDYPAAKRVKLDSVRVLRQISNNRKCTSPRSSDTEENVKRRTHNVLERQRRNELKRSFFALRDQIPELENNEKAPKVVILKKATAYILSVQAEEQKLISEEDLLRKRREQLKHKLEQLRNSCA

The nature of assay [3]: ATG_NF_kB_CIS: Attagene CIS-FACTORIAL HepG2 Assay for human Nuclear Factor Kappa B (NF-kB) (AID 2282991). The note with it: HepG2 Attagene cis-factorial NF-kB reporter mRNA; actives raise or lower the signal. In a few lines: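 HepG2, transient multi-reporter transfection, cis promoter elements (endogenous TFs). 24 h exposure. Total RNA → RT → PCR → 6-FAM label → HpaI → CE. Gain/loss vs DMSO.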

Assay [4] is described as follows: ATG_NRF2_ARE_CIS: Attagene CIS-FACTORIAL HepG2 Assay for human Nuclear Factor Erythroid 2 Related Factor 2 (NFR2) response to Antioxidant Response Elements (ARE) (AID 2282992). The note with it: HepG2 Attagene ARE/NRF2 reporter, transcription factor activity; actives raise or lower the signal. In outline:
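Endogenous transcription factor activity read out as reporter transcript levels (RT-PCR plus capillary electrophoresis, fluorescence) in transiently transfected HepG2 cells. Measured at 24 h after dosing; gain or loss of signal fitted versus DMSO.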

Assay [5] is described as follows: ATG_Oct_MLP_CIS: Attagene CIS-FACTORIAL HepG2 Assay for human Octamer-Binding Transcription Factor (Oct) (AID 2282993). The following applies: HepG2 Attagene cis-factorial Oct reporter, mRNA; actives raise or lower the signal. In outline:
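Transient MRTU transfection of HepG2 → 24 h compound treatment → RNA isolation, reverse transcription, PCR → 6-FAM primer extension, HpaI digest → capillary electrophoresis. Activity fitted both directions against DMSO.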

For assay [6], the target named is Cellular tumor antigen p53 (Homo sapiens) (UniProt P04637). The assay can be described thus: ATG_p53_CIS: Attagene CIS-FACTORIAL HepG2 Assay for human p53 Transcription Factor (AID 2282994). The following applies: HepG2 p53 cis-element reporter, Attagene mRNA; actives raise or lower the signal. In outline:
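Endogenous p53 activity read in transiently transfected HepG2 from a cis-element-driven reporter transcript after 24 h exposure. RNA reverse-transcribed, PCR-amplified, fluorescently labelled and sized by capillary electrophoresis; gain or loss fitted against DMSO baseline.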

Assay [7] can be described thus: BSK_3C_TissueFactor: BioMAP Diversity Plus: 3C Assay for Tissue Factor Biomarker Activity (AID 2282997). The note with it: BioMAP 3C HUVEC, tissue factor biomarker readout; actives raise or lower the signal. In outline:
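Tissue factor on primary human umbilical vein endothelium was read by ELISA 24 h after dosing, gain or loss relative to DMSO. Cytotoxicity ran alongside via SRB (0.1%, TCA-fixed, 560 nm).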

Assay [8] in a line: BSK_3C_VCAM1: BioMAP Diversity Plus: 3C Assay for Vascular cell adhesion molecule 1 (VCAM1) Biomarker Activity (AID 2282999). The note with it: BioMAP 3C HUVEC, VCAM1 ELISA, cytokine-stimulated; actives raise or lower the signal. In a few lines:
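Vascular primary endothelium (human umbilical vein) was exposed to chemicals and assayed 24 h later. VCAM-1 levels came from ELISA, with DMSO serving as baseline for bidirectional fitting.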
In general terms: ELISA stands for enzyme-linked immunosorbent assay.

Assay [9] can be described thus: BSK_4H_Eotaxin3: BioMAP Diversity Plus: 4H Assay for Eotaxin 3 Biomarker Activity (AID 2283000).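 Also: CCL26 protein level quantified by ELISA in parallel with SRB cytotoxicity check.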 The following applies: primary human endothelial cells (HUVEC); actives raise or lower the signal. In outline: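 Human umbilical vein endothelial cells (BSK_4H system) dosed with test chemical; Eotaxin-3 (CCL26) measured by ELISA 24 h after dosing. Bidirectional curve fitting relative to DMSO negative control as baseline.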

In assay [10] the target is human Peroxisome Proliferator-activated Receptor alpha (PPARa), PPARA (gene 5465) (UniProt Q07869). The assay can be described thus: ATG_PPARa_TRANS: Attagene TRANS-FACTORIAL HepG2 Assay for human Peroxisome Proliferator-activated Receptor alpha (PPARa) (AID 2283001; active = hit-call score of the fitted dose curve at least 0.9, where 1 is the maximum). In a few lines: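 Cells (HepG2) are transfected with multiple reporter transcription units, exposed to chemical for 24 h, then total RNA is reverse-transcribed and amplified. Labelled products are quantified by capillary electrophoresis; induction is referenced to DMSO.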
Chain of human Peroxisome Proliferator-activated Receptor alpha (PPARa), PPARA (gene 5465) (Q07869 whole entry, looked up): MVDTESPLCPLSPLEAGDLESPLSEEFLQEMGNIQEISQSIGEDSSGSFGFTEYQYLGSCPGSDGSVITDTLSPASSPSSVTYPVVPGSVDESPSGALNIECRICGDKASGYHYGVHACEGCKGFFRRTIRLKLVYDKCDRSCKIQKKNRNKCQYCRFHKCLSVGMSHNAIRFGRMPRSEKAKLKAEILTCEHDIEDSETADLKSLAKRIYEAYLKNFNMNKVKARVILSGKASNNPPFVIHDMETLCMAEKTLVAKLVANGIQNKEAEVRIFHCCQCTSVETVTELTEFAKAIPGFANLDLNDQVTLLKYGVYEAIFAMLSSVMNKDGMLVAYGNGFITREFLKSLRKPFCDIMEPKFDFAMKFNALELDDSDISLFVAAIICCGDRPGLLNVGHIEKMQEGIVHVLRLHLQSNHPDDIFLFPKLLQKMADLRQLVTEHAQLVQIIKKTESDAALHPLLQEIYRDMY

Assay [11] addresses human Peroxisome Proliferator-activated Receptor delta (PPARd), PPARD (gene 5467) (UniProt Q03181). The assay can be described thus: ATG_PPARd_TRANS: Attagene TRANS-FACTORIAL HepG2 Assay for human Peroxisome Proliferator-activated Receptor delta (PPARd) (AID 2283002; active = hit-call score of the fitted dose curve at least 0.9, where 1 is the maximum). In a few lines:
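HepG2 cells transiently transfected with multiplexed GAL4-UAS reporter units and exogenous chimeric NR-Gal4 proteins; 24 h compound exposure. Reporter mRNA measured by RT-PCR, 6-FAM labelling, HpaI digestion and capillary electrophoresis; gain of signal versus DMSO.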

Read-out in assay [12]: Intercellular Adhesion Molecule 1 (ICAM1), ICAM1 (gene 3383)
The experiment in a line: BSK_3C_ICAM1: BioMAP Diversity Plus: 3C Assay for Intercellular Adhesion Molecule 1 (ICAM1) Biomarker Activity (AID 2283003). The note with it: primary human endothelial cells (HUVEC); actives raise or lower the signal. In outline: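 Chemicals are dosed onto primary human umbilical vein endothelium (3C system). After 24 h, ICAM-1 is measured by ELISA, and responses are fitted bidirectionally relative to DMSO.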

Assay [13] is described as follows: BSK_3C_Proliferation: Cell Proliferation Assessment in the BioMAP Diversity Plus: 3C Assay (AID 2283006). The note with it: primary human endothelial cells (HUVEC). In a few lines: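 Cells (human umbilical vein endothelial, sub-confluent) receive test chemical; after 48 h they are fixed in 10% trichloroacetic acid, stained with 0.1% SRB and read at 560 nm. Activity is referenced to DMSO, fitting increases and decreases.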

The target of assay [14] is Peroxisome proliferator-activated receptor gamma (Homo sapiens) (UniProt P37231). The assay can be described thus: ATG_PPARg_TRANS: Attagene TRANS-FACTORIAL HepG2 Assay for human Peroxisome Proliferator-activated Receptor-gamma (PPARg) (AID 2283007; active = hit-call score of the fitted dose curve at least 0.9, where 1 is the maximum). In a few lines:
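Multiplexed reporter transcription units in HepG2, 24 h dosing, reporter transcripts quantified by fluorescent RT-PCR and capillary electrophoresis. Increase over DMSO scored.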

Assay [15] deals with Nuclear receptor subfamily 1 group I member 2 (Homo sapiens) (UniProt O75469). The assay can be described thus: ATG_PXR_TRANS: Attagene TRANS-FACTORIAL HepG2 Assay for human Pregnane X Receptor (PXR) (AID 2283008; active = hit-call score of the fitted dose curve at least 0.9, where 1 is the maximum). In a few lines: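 Transactivation by exogenous PXR–GAL4 fusion measured as reporter transcript induction after 24 h compound treatment of transfected human HepG2 cells. Read-out via RT-PCR and capillary electrophoresis of labelled fragments, fitted upward relative to DMSO.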
Chain of Nuclear receptor subfamily 1 group I member 2 (Homo sapiens) (O75469 whole entry, looked up, the tested form may be a part): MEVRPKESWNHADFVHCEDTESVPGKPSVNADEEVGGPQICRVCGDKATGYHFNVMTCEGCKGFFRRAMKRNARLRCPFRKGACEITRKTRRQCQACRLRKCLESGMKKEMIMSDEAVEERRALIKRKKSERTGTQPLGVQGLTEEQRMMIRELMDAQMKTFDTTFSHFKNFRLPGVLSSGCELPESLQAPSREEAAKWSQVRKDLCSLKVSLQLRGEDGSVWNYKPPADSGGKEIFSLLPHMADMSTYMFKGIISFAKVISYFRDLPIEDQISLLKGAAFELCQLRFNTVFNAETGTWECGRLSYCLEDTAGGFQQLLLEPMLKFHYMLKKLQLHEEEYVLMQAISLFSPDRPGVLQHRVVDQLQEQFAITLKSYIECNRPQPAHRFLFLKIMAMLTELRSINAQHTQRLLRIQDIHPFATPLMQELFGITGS

The target in assay [16] is human Retinoic Acid Receptor gamma (RARg), RARG (gene 5916) (UniProt P13631). The experiment in a line: ATG_RARg_TRANS: Attagene TRANS-FACTORIAL HepG2 Assay for human Retinoic Acid Receptor gamma (RARg) (AID 2283009; active = hit-call score of the fitted dose curve at least 0.9, where 1 is the maximum). In a few lines:
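TRANS format measured activity of exogenous NR-GAL4 fusion (RARg) in transfected HepG2 liver cells after 24 h dosing. Induced reporter RNA was detected by RT-PCR/capillary electrophoresis fluorescence, analysed in the positive direction against DMSO.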

In assay [17] the target is human Retinoic Acid Receptor beta (RARb), RARB (gene 5915) (UniProt P10826). The assay can be described thus: ATG_RARb_TRANS: Attagene TRANS-FACTORIAL HepG2 Assay for human Retinoic Acid Receptor beta (AID 2283004; active = hit-call score of the fitted dose curve at least 0.9, where 1 is the maximum). In a few lines:
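Induction of reporter mRNA from a chimeric RARb-Gal4 construct was measured by RT-PCR, FAM labelling, HpaI digestion and capillary electrophoresis. Measurements followed 24 h compound treatment of transiently transfected human HepG2 liver cells, with DMSO as baseline.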

For assay [18], the target named is Retinoic acid receptor alpha (Homo sapiens) (UniProt P10276). The assay can be described thus: ATG_RARa_TRANS: Attagene TRANS-FACTORIAL HepG2 Assay for human Retinoic Acid Receptor alpha (RARa) (AID 2283005; active = hit-call score of the fitted dose curve at least 0.9, where 1 is the maximum). In a few lines:
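HepG2 cells transiently transfected with multiple reporter units expressing chimeric RARα-GAL4 fusion, with GAL4-UAS-driven reporters. After 24 h compound exposure, reporter mRNA induction quantified by RT-PCR and capillary electrophoresis with fluorescent labeling; gain-of-signal fitted relative to DMSO control.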

Chain of human Peroxisome Proliferator-activated Receptor delta (PPARd), PPARD (gene 5467) (Q03181 whole entry, looked up, the tested form may be a part): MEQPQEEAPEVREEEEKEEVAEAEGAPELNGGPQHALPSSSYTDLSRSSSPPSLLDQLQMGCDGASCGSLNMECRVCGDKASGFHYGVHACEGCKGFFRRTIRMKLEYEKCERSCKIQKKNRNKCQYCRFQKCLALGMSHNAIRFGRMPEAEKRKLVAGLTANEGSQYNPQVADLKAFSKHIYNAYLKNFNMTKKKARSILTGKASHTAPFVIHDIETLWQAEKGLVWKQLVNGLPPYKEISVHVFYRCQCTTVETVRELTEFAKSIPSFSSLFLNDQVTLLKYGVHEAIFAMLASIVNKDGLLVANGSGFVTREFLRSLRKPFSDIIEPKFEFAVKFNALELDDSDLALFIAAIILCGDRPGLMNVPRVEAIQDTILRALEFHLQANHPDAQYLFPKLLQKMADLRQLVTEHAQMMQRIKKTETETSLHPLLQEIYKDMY
Chain of Cellular tumor antigen p53 (Homo sapiens) (P04637 whole entry, looked up): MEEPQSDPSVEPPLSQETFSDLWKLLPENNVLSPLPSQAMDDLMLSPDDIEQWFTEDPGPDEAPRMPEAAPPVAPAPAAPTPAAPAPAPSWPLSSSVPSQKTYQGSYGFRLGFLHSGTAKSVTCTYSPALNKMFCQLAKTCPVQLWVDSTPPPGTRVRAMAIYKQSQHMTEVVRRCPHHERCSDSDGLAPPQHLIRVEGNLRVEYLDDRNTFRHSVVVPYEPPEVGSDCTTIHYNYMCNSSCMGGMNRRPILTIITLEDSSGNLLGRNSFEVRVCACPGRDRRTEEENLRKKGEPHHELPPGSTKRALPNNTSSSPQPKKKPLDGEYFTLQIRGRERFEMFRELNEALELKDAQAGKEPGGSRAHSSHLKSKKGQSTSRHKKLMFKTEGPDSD
Chain of Peroxisome proliferator-activated receptor gamma (Homo sapiens) (P37231 whole entry, looked up): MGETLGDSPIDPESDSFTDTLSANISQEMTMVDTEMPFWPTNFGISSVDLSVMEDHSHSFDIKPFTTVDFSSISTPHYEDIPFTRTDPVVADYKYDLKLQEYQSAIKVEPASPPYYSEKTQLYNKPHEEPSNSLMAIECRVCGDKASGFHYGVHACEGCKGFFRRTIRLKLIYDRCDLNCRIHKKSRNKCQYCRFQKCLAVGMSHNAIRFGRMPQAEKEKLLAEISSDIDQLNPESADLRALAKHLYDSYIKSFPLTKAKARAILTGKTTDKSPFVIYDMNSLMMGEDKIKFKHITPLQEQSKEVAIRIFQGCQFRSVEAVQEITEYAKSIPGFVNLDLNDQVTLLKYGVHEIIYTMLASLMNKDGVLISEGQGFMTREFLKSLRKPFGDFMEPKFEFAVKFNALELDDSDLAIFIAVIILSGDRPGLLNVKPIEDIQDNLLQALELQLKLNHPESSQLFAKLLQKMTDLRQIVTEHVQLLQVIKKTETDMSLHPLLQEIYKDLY
Chain of Retinoic acid receptor alpha (Homo sapiens) (P10276 whole entry, looked up, the tested form may be a part): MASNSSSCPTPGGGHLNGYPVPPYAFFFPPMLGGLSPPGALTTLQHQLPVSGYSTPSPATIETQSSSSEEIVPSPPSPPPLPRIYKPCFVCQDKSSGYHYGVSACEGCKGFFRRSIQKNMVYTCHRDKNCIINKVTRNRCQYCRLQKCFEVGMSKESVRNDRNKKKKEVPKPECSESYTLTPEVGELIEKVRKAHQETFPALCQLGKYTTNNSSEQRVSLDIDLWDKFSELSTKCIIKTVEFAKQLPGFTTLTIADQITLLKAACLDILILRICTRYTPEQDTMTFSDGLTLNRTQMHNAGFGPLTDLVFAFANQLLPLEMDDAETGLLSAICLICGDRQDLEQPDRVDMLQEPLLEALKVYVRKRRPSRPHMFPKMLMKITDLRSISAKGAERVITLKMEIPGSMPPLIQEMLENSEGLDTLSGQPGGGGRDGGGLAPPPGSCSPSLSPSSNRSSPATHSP
Chain of human Retinoic Acid Receptor beta (RARb), RARB (gene 5915) (P10826 whole entry, looked up, the tested form may be a part): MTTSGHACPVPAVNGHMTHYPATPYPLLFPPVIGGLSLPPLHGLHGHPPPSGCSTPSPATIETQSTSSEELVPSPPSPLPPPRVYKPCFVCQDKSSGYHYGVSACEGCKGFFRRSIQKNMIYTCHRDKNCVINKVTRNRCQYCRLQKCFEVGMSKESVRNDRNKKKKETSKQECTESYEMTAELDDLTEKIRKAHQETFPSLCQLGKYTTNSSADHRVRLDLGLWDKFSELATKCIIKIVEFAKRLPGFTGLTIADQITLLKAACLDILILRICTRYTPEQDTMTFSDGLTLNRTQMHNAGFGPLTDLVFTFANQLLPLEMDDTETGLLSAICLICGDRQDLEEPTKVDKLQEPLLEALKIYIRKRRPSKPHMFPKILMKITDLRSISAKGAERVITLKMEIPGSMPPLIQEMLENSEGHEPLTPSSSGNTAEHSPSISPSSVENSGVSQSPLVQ
Chain of human Retinoic Acid Receptor gamma (RARg), RARG (gene 5916) (P13631 whole entry, looked up, the tested form may be a part): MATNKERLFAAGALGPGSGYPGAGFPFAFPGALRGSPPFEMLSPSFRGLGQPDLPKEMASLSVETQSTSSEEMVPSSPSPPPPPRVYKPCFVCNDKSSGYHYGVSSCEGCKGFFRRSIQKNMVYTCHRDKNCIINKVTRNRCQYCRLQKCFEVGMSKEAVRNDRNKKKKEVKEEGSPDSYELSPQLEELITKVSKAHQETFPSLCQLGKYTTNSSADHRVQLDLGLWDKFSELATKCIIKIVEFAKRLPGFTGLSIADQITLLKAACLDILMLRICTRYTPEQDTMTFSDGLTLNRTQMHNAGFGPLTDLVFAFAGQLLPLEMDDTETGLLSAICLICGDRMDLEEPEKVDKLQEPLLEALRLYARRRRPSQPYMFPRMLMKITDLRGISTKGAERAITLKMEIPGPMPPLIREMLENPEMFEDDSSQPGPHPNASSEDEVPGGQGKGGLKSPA

Turning to `OCC(F)(F)C(F)(F)C(F)(F)CO`, the compound was called inactive in assay [1], in assay [2], in assay [3], in [4], in [5] and in assay [6]. Besides, the outcome in assay [7], in assay [8], in assay [9], in assay [10], in [11] and in assay [12] was inactive. Besides, the result in assay [13] was inactive.
Regarding `CCC(C)CO` (configuration not stated), the outcome in assay [1], in assay [2], in [3], in assay [4], in assay [5] and in assay [6] was inactive. Also, the compound was called inactive in assay [10], in assay [14], in assay [15] and in assay [16].
For the compound `Oc1ccc2c(c1)CCC2`, the compound was classed as inactive in [1], in assay [2], in [3], in assay [4], in assay [5] and in [6]. Besides, the compound was called inactive in assay [10], in [11], in assay [17], in [18], in assay [14] and in assay [15]. Also, in assay [16], the call was inactive.
For the compound `COC(=O)c1ccc(C=O)cc1`, the compound was called inactive in assay [1], in assay [2], in assay [3], in assay [4], in assay [5] and in assay [6]. Also, the compound was classed as inactive in assay [10] and in assay [14].
As usually defined, the AC50 is the midpoint of the concentration-response curve, whichever way the signal moves. Consider `O=C(c1ccccc1)c1ccc(Cl)cc1`, for which the result in assay [1], in assay [2], in assay [3], in [5], in assay [6] and in assay [11] was inactive. Also, the AC50 in [4] is 132 µM (active); in assay [14], 51.6 µM (active); in [15], 37.1 µM (active).
In the case of `O=c1cccc[nH]1`, the call in assay [1], in assay [2], in assay [3], in assay [4], in [5] and in assay [6] was inactive. For the same compound, the outcome in assay [17], in [18] and in assay [14] was inactive.
Take `NC(=O)C(F)(F)C(F)(F)C(F)(F)C(F)F`: the compound was called inactive in assay [1], in assay [2], in assay [3], in assay [4], in assay [5] and in [6]. Further, the result in [7], in assay [8], in assay [9], in assay [10], in [11] and in [12] was inactive. Moreover, the outcome in [13], in assay [14] and in assay [15] was inactive.
